Hits are enriched below; roughly 2.4% of the tested compounds scored in any of these assays.
A3A deaminase = blocks human APOBEC3A ssDNA deamination; actives 0.41% (n = 330,000); inhibition, % at 20 µM; recombinant A3A, FAM/TAMRA ssDNA deamination fluorescence; P31941;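 active = at least 40% inhibition at 20 µM here, with at most 30% in a related deaminase screen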;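 also: plate controls were A3A with DMSO for no effect and wells lacking A3A enzyme for full effect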
Target sequence (P31941 whole entry, looked up): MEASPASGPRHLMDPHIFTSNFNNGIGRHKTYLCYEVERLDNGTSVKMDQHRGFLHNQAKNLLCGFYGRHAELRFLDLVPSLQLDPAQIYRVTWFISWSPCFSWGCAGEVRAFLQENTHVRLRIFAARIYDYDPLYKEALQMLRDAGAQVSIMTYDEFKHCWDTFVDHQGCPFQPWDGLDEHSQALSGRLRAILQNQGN
A3G deaminase = blocks human APOBEC3G single-stranded DNA deamination; Q9HC16; recombinant A3G, ssDNA deamination FAM/TAMRA fluorescence; inhibition, % at 20 µM; actives 0.28% (n = 330,000); AID 493012;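 active = inhibition of at least 40% at 20 µM, with no more than 30% in the related APOBEC3A deaminase screen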;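 also: plate controls were DMSO wells with A3G for no effect and wells lacking A3G enzyme for full effect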
Target sequence (Q9HC16 whole entry, looked up): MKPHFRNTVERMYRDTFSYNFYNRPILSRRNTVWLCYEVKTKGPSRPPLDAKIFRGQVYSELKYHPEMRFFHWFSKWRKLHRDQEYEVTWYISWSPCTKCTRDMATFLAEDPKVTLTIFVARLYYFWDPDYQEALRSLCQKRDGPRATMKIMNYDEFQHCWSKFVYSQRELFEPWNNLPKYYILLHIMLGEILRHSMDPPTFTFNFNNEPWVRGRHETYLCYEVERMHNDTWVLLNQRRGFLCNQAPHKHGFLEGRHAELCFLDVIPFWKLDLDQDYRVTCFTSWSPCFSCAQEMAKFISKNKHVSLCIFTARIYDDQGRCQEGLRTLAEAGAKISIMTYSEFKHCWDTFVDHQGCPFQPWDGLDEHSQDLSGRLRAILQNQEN
Yeast superoxide = caloric restriction mimetics inhibiting age-related superoxide in yeast; superoxide response (% of plate mean), % at 10 µM; actives 0.18% (n = 330,000); S. cerevisiae aged cells, superoxide DHE fluorescence; active compounds read low;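 active = superoxide response under a set limit, about three screen SD below normal, cut at about 65% in these data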;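 also: yeast aged for seven days with compound at 30 °C before DHE staining; 100% = average MFI of all compound-treated wells on the plate with controls excluded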
PfM18AAP inh = blocks P. falciparum M18 aspartyl aminopeptidase | recombinant PfM18AAP, H-Glu-NHMec fluorogenic cleavage | inhibition, % at 7.35 µM | actives 1.2% (n = 290,000);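 active = inhibition above the campaign mean inhibition over all tested compounds plus 3 SD, cut at about 28% in these data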;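 also: 0% = plate median of test compound wells and 100% = 2 mM ZnCl2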
PfG6PD inh = PfG6PD (Plasmodium falciparum) enzyme inhibition; PfGluPho enzyme, NADPH resazurin-diaphorase fluorescence; inhibition, % at 20 µM; actives 0.78% (n = 350,000); AID 504690;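 active = inhibition reaching at least a set limit at 20 µM in the primary screen, cut at about 59% in these data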;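 also: 0% = DMSO wells with substrate and 100% = DMSO wells lacking glucose-6-phosphate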
PfGluPho conf = confirmation of Plasmodium falciparum G6PD inhibitors; shares compounds with PfG6PD inh; recombinant PfGluPho, NADPH-diaphorase-resazurin fluorescence; inhibition, % at 20 µM; actives 34% (n = 2,400); AID 504753;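 active = inhibition of at least 50% at 20 µM in any single replicate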;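 also: 0% = DMSO with substrate and 100% = DMSO lacking glucose-6-phosphate substrate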
Diaph ctr 10uM = inhibits diaphorase or oxidizes, flagging false PfG6PD hits | actives 39% (n = 820) | inhibition, % at 20 µM | diaphorase-coupled resazurin reduction, fluorescence, NADPH 10 uM | shares compounds with PfG6PD inh;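 active = average inhibition reaching 50% or more with the compound at 20 µM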;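 also: resorufin red fluorescence formed as diaphorase reduces resazurin using NADPH; 0% = DMSO with enzyme and 100% = DMSO without enzyme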
Diaphorase 30uM = inhibits diaphorase or oxidizes, flagging false PfG6PD hits; shares compounds with PfG6PD inh; Diaphorase/resazurin coupled assay, resorufin fluorescence, 30 uM NADPH; inhibition, % at 20 µM; actives 29% (n = 820); AID 504863;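 active = inhibition averaging 50% or more, tested at 20 µM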;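 also: 0% = DMSO with enzyme and 100% = DMSO wells lacking diaphorase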
* = called active by the depositor; / = not tested or not shown.

SMILES	A3A deaminase	A3G deaminase	Yeast superoxide	PfM18AAP inh	PfG6PD inh	PfGluPho conf	others
O=C(Nc1ccnn1C1CCN(Cc2ccc(CO)o2)CC1)c1cccc(F)c1	/	/	/	/	-13.4	/
O=C(NNc1cccc(Cl)c1)c1cccnc1Cl	-5.9	-3.4	95.9	12.5	19.6	/
CC[n+]1c(C=C2C=C(C)OC(C)=C2)sc2ccccc21	0.6	-5.5	/	3.0	21.6	/
Cc1ccc(C2/C=C\CC(NC(=O)OCC3c4ccccc4-c4ccccc43)CC(=O)N2Cc2ccccc2)cc1 (stereo unspecified)	3.8	-3.9	91.2	/	13.1	/
O=C(Cc1noc2ccccc12)NNC(=S)Nc1ccc(Cl)cc1	0.1	-8.8	106.1	25.9	2.9	/
CCCn1cc(S(=O)(=O)CC(=O)N2CCc3ccccc32)c2ccccc21	-5.7	-5.8	105.2	-1.7	18.7	/
CC(=NNC(=S)N1CCN(c2ccccn2)CC1)c1ccccn1	/	/	/	/	83.6*	29.7
CC1(OC(=O)C2CCCC2)C(=O)C=C2C=C(c3ccsc3)N(CCc3c[nH]c4ccccc34)C=C2C1=O (stereo unspecified)	-4.0	-5.1	98.2	/	78.4*	65.7*	Diaph ctr 10uM=4.7;Diaphorase 30uM=7.5
COc1ccc2c(c1)C1(C)CC(C)(C)N2C(=O)N1c1ccccc1 (stereo unspecified)	-1.7	-3.7	103.0	2.2	73.3*	47.1
O=C(Nc1ccc2c(c1)CCC2)c1cc2ccccc2o1	0.5	0.7	92.7	5.6	88.0*	4.7
O=C(CCc1nc2ccccc2c(=O)[nH]1)NNC(=O)c1ccc(F)cc1	-5.7	-7.2	103.5	/	-5.6	/
O=S(=O)(c1ccc(Br)s1)N1CCN(CCc2ccccc2)CC1	-2.5	-3.7	85.4	/	-1.0	/
Cc1cc(C)c(S(=O)(=O)c2cccc(Br)c2C)c(Cl)n1	/	/	100.4	-5.1	69.0*	21.7
CC(C)c1ccc(S(=O)(=O)N2CCN(CC(O)CN3CCOCC3)CC2)cc1 (stereo unspecified)	-2.7	-9.0	92.8	/	-7.7	/
Cn1c(CSc2nc3ccccc3s2)nc2ccccc21	2.0	-6.8	80.7	6.2	7.1	/
CC(=O)c1cccc(NC(=O)c2ccc(-c3ccccc3[N+](=O)[O-])o2)c1	-2.3	-5.3	119.2	-8.1	60.9*	22.0
O=C(c1ccc(N2CCCC2=O)cc1)N1CCN(c2ccc(Cl)cc2)CC1	-2.7	-5.2	100.3	2.2	-3.4	/
COc1ccc(N=Cc2[nH]c3ccccc3c2O)cc1	2.1	-5.3	107.2	16.5	59.1*	14.7
Cc1ccc(-n2ncc3c(NCCCOC(C)C)ncnc32)c(C)c1	-1.4	-5.1	95.5	-2.3	-5.4	/
COc1ccc(/C=N/Nc2nnc(C)n2N)cc1OC	-1.3	-5.4	101.0	25.5	61.2*	7.3
CCC1(CC)NC(=O)N(CC(=O)OC(C)C(=O)Nc2cc([N+](=O)[O-])ccc2OC)C1=O (stereo unspecified)	-0.8	-5.5	98.8	4.7	-5.1	/
O=C(CSc1cccc2cccnc12)N/N=C/c1ccc(F)cc1	-1.9	-9.3	104.8	3.0	84.7*	64.9*	Diaph ctr 10uM=61.1*;Diaphorase 30uM=53.8*
CN(C)c1cccc2c1c(NC(=O)Nc1ccc(Cl)cc1Cl)nn2C	1.8	9.2	89.2	-6.7	8.9	/
COCCCNC(=S)NNC(=O)c1ccccc1Br	-4.2	1.7	97.5	10.0	-13.4	/
C[C@@H]1CC2OC(=O)[C@@]3(C)C(=O)CC[C@@](C)(C23)[C@@]1(O)CCc1ccoc1 (stereo partly specified)	-6.7	-9.5	91.2	-1.1	-2.5	/
SMILES	A3A deaminase	A3G deaminase	Yeast superoxide	PfM18AAP inh	PfG6PD inh	PfGluPho conf	others
C/C(Cn1nnc([N+](=O)[O-])n1)=N\NC(=O)c1ccccc1	-2.2	-3.2	114.9	-2.4	62.7*	60.4*	Diaph ctr 10uM=11.2;Diaphorase 30uM=13.9
CCN(CC)C(=O)Cn1cc(SCC(=O)NC2CCCCC2)c2ccccc21	/	/	/	/	1.5	/
Cc1ccc(S(=O)(=O)SC/C=C/CSS(=O)(=O)c2ccc(C)cc2)cc1	/	/	/	/	116.2*	65.6*	Diaph ctr 10uM=-20.6;Diaphorase 30uM=-4.8
Cn1cc(CN2CCC(n3nccc3NC(=O)Cc3ccccc3)CC2)cn1	-2.3	-5.0	85.1	3.6	18.9	/
CCOC(=O)N=Nc1c2ccccc2c2nc3no[nH]c3nc12	3.2	-0.9	/	5.0	69.3*	60.6*	Diaph ctr 10uM=50.9*;Diaphorase 30uM=50.9*
COc1ccc(-c2cc3ccc(F)cc3cn2)cc1	-0.2	2.1	105.0	/	68.6*	21.9
CCOC(=O)c1sc(NC(=O)CSc2nnc(Cc3ccccc3)o2)c(C#N)c1C	-6.4	11.4	89.2	5.4	88.1*	59.6*	Diaph ctr 10uM=-24.1;Diaphorase 30uM=-17.6
CSCCC1NC(=O)N(CC(=O)Nc2ccc3c(c2)OCCO3)C1=O (stereo unspecified)	-1.8	-6.3	116.8	/	-4.5	/
Cc1ccc(S(=O)(=O)NC(=O)NN2CC3CCCC3C2)cc1 (stereo unspecified)	-2.6	-5.1	97.7	4.9	-17.3	/
C=CCn1c(SCC(=O)Nc2ccc(F)cc2)nnc1-c1cnccn1	4.0	8.2	123.2	-3.9	64.3*	34.8
CCOC(=O)c1ccc(NC(=O)c2cc3ccccc3o2)cc1	1.5	1.4	110.1	4.4	67.2*	-15.6
CN1C[C@@H]2[C@@H]3C(=O)N(C)C(=O)[C@@H]3[C@](Cc3ccccc3)(C1=O)N2C(=O)c1ccc(F)cc1	/	/	/	/	3.5	/
O=C(Nc1ccccc1)c1nnsc1S(=O)c1ccc(Cl)cc1 (stereo unspecified)	1.7	9.1	83.9	-113.9	63.6*	17.6
Cc1ccc(N(O)C(C)(C)C)cc1	/	/	/	/	71.9*	8.4
Cc1cc(O)c(C(C)C)cc1N=Cc1ccc([N+](=O)[O-])cc1	/	/	/	/	90.6*	62.2*	Diaph ctr 10uM=49.3;Diaphorase 30uM=14.6
NCCCC[C@@H](C(=O)N1CCNCC1)n1cc([C@@H](N)CC(N)=O)nn1	-0.7	-5.7	93.5	/	-2.9	/
Oc1ccc(Nc2ccc3ccccc3c2)cc1	/	/	/	/	63.1*	29.4
O=C(Nc1sc2c(c1C(=O)O)CCCCC2)c1ccccc1F	-4.8	0.3	85.0	3.7	61.9*	39.5
CCOc1ccc(/C=N/N2C(C)CCCC2C)cc1OC (stereo unspecified)	-1.2	-2.6	98.4	8.3	-16.5	/
O=c1cc(-c2ccc(O)cc2)oc2cc(O)c([C@@H]3O[C@H](CO)[C@@H](O)[C@H](O)[C@H]3O)c(O)c12	-1.5	-1.7	78.1	/	10.6	/
CCc1nnc(NC(=O)c2ccc(Cl)nc2)s1	11.9	9.6	90.8	-3.2	77.7*	56.9*	Diaph ctr 10uM=48.5;Diaphorase 30uM=40.6
O=C(Nc1ccccn1)c1sc2cc([N+](=O)[O-])ccc2c1Cl	-1.8	24.1	99.2	9.5	70.2*	61.0*	Diaph ctr 10uM=-14.9;Diaphorase 30uM=-18.0
O=C(NN=C1CCCC1)c1ccccc1OCc1ccc(Cl)cc1	0.8	-1.3	90.8	19.4	-14.7	/
Cc1ccc(-c2csc(NC(=O)c3ccccc3F)c2C(=O)O)cc1	4.9	-4.4	83.3	-10.1	73.0*	51.4*	Diaph ctr 10uM=35.6;Diaphorase 30uM=40.5
CCOC(=O)c1sc(NC(=O)CSc2nc(C)cc(C)n2)c(C#N)c1C	4.7	-4.0	87.9	-0.8	-21.4	/

From PubChem
